The source of these data is PubChem BioAssay AID583 (Sanford-Burnham Center for Chemical Genomics, 2007).

“And” between values parts separate entries of the source, which are not always exact repeats. Equal values may be shown once. Hit rate of the full screen: of about 140,000 compounds, about 80 (0.06%) were called active. Rule as the data show it: active = displacement above about 50%; inactive = the rest. The sample as a whole holds a higher share of actives than the screen did.

Sequence of Heat shock 70 kDa protein 1A (Homo sapiens) (P0DMV8 whole entry, looked up): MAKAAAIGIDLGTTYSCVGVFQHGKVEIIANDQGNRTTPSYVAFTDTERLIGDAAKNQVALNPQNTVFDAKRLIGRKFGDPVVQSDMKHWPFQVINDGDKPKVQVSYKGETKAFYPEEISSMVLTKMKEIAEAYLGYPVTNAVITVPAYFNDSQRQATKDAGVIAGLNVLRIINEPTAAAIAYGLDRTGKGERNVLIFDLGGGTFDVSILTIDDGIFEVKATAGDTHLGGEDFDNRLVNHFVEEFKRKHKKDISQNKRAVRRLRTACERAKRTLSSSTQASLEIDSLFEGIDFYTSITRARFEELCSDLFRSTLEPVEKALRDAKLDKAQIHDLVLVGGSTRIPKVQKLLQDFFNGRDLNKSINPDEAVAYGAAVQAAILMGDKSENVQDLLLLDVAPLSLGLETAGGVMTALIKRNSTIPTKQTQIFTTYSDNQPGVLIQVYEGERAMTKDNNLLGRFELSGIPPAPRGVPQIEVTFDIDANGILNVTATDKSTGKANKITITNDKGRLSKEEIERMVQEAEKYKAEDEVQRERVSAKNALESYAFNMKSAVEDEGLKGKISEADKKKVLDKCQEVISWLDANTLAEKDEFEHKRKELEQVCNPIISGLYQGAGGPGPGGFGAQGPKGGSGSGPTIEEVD

This experiment concerns the target Heat shock 70 kDa protein 1A (Homo sapiens) (UniProt P0DMV8). Nature of the experiment: Hsp70 inhibitors, probe displacement, primary screen, biochemical, fluorescence polarization (AID 583).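 Also: plate controls were vehicle for no effect and reference ligand for full effect.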 Particulars: mP, at 20 µM, active compounds read high.
As to `Cc1ccc(C)n1-c1cc(C(=O)O)ccc1Cl`, the displacement was 89.5% (active).

In the case of `NC(=O)c1ccc(NC(=O)Cc2ccc(Cl)cc2)cc1`, the displacement is -3.6% (inactive).

Consider `Cc1ccc(NC(=O)c2ccccc2Br)cc1`, for which the displacement was 1.9% (inactive).

For the compound `Cc1ccc(C)n1-c1sccc1C(=O)O`, the displacement is 24.9% (inactive).

Regarding `CCOc1cccc(=O)c2c(C)oc(C)c12`, the displacement is 28% (inactive) and 19.3% (inactive).

As to `COc1ccc(N2C(=O)C3C(C2=O)N2CCCN2C3c2ccc(Cl)cc2)cc1` (centres undefined), the displacement was 2.3% (inactive).

Consider `O=C(O)c1ccc(-c2ccc(/C=C3\SC(=S)N(c4ccc([N+](=O)[O-])cc4)C3=O)o2)cc1`, for which the displacement is 55.5% (active).

Regarding `COc1cccc(-c2nc3ccccc3c(=O)o2)c1`, the displacement was -0.1% (inactive).

Regarding `COC(=S)N/C(=N/S(=O)(=O)c1ccc(Cl)cc1)c1ccccc1`, the displacement was 0.8% (inactive).

Consider `CC1CCCCN1c1nnc(N)s1` (centres undefined), for which the displacement is 0.6% (inactive).

In the case of `N#Cc1c2c(c(NCCCN3CCOCC3)n3c1nc1ccccc13)CCC2`, the displacement is 3.4% (inactive).

Consider `O=C(Cn1nc(C(=O)O)c2ccccc2c1=O)NCC1CCCO1` (centres undefined), for which the displacement was -0.7% (inactive).

For `N#C/C(=C\c1ccc(-c2cccc(Cl)c2Cl)o1)C(=O)NCc1ccco1`, the displacement is -2.5% (inactive).

Take `COCCOC(=O)c1ccc(NC(=O)COc2cc(C)c(Cl)c(C)c2)cc1`: the displacement is 0.2% (inactive).

For the compound `C=CCN1C(=O)/C(=C/c2cccc(OCc3ccccc3Cl)c2)SC1=S`, the displacement was 0.3% (inactive).

Consider `O=c1nc(/C=C/c2cc([N+](=O)[O-])ccc2Cl)cc(C(F)(F)F)[nH]1`, for which the displacement was 3.5% (inactive).

For `Cn1c(CN2CCCCC2)nc2cc(NC(=O)c3ccccc3)ccc21`, the displacement is 1.9% (inactive).

`Nc1ccc2c(c1)C(=O)N(c1ccccc1)C2=O`: the displacement is 8.5% (inactive).

As for `CCN1C(=O)/C(=C2\SC(=O)N(Cc3ccccc3)C2=O)c2ccccc21`, the displacement is -2.9% (inactive).

Turning to `CCN(CC)c1nc(C)cc(COC)c1C#N`, the displacement is 2.1% (inactive).

As to `Cc1c(C#N)c2nc3ccccc3n2c(=O)/c1=C\c1c(O)n(-c2ccc(Br)cc2)[nH]c1=O`, the displacement is 24.7% (inactive).

On to `CC(=O)c1ccc(-n2c(C)ccc2C)cc1`, for which the displacement was 6.4% (inactive).

On to `CCn1c2ccccc2c2cc(CN3CCN(C(=O)CC(C)C)CC3)ccc21`, for which the displacement was -0.3% (inactive).

As to `CC(=O)NS(=O)(=O)c1ccc(NC(=O)c2ccc([N+](=O)[O-])c(C)c2)cc1`, the displacement is 61.3% (active).

On to `O=C(O)CCCCCCCCCCN1C(=O)/C(=C/c2cccc(Br)c2)SC1=S`, for which the displacement is 56.6% (active).

As to `Cc1ccc(-c2ccccc2)n1-c1cccc(C(=O)O)c1`, the displacement is -1.8% (inactive).

Turning to `O=C(O)C1Nc2c(cccc2[N+](=O)[O-])C2C=CCC12` (centres undefined), the displacement is 76.9% (active).

As for `O=C1N=C(N=Nc2c(O)[nH]c3ccccc23)S/C1=C/c1ccc(Br)cc1`, the displacement was 82.1% (active).

Turning to `Cc1ccc(C)n1-c1ccc(SCC(=O)O)cc1`, the displacement was 100% (active).

As for `O=C(Nc1ccccc1)c1ccccc1C(=O)N1CCCCC1`, the displacement is 4.4% (inactive).

For `COc1ccccc1N1C(=O)C(=Cc2cccn2C)C(=O)NC1=S`, the displacement was 69.9% (active).

As for `CCc1ccc(N2C(=O)/C(=C/c3ccc(I)o3)C(=O)NC2=S)cc1`, the displacement is 84.7% (active).

For `Cc1ccc(C)n1-c1ccc(C(=O)O)cc1`, the displacement was 16% (inactive).

Take `O=C(CN(Cc1ccco1)C(=O)CNS(=O)(=O)c1ccccc1)NC1CCCCC1`: the displacement was 5.9% (inactive).

For `NC(=O)CN1CCOCCN(CC(N)=O)CCOCC1`, the displacement was -5% (inactive).

`O=C(NCc1ccc2c(c1)OCO2)C1COc2ccccc2O1` (centres undefined): the displacement is 3.3% (inactive).

Consider `COc1ccc(CNC(=O)c2c(Cl)cccc2Cl)cc1`, for which the displacement is 5.5% (inactive).

For the compound `CC(Oc1ccc2c3c(c(=O)oc2c1)CCCC3)C(=O)c1ccccc1` (centres undefined), the displacement is 2.3% (inactive).

For `Cc1c(O)ccc2c1oc(=O)c1ccccc12`, the displacement was 2.3% (inactive).

As to `O=C(O)c1cccc(N2C(=O)CCC2=O)c1`, the displacement is 3.8% (inactive).

`O=C1c2ccccc2C(=O)N1c1ccc2c(c1)C(=O)N(c1ccccc1)C2=O`: the displacement was 4.1% (inactive).

In the case of `Cc1ccccc1-n1c(O)c(C=C2C=CC=N2)c(=O)[nH]c1=S`, the displacement is 44.3% (inactive).

Take `Cn1cccc1/C=C1/C(=O)NC(=S)N(c2cccc(Cl)c2)C1=O`: the displacement was 37.8% (inactive).

For the compound `O=C(Cn1c(=O)n(CC2CCCO2)c(=O)c2ccccc21)N1CCN(c2ccccc2)CC1` (centres undefined), the displacement is 4.1% (inactive).

Regarding `O=C1N=c2ccccc2=C1c1sc(=Nc2ccccc2)n(-c2ccccc2)c1O`, the displacement is 5.2% (inactive).

In the case of `O=[N+]([O-])c1ccc(O)c(-c2cc(C(F)(F)F)nc(-c3ccccc3)n2)c1`, the displacement is 4.6% (inactive).

As to `CCOC(=O)c1sc2ncc([N+](=O)[O-])c(NC)c2c1N`, the displacement is -5.6% (inactive).

`CC1=C(C(=O)Nc2ccccn2)C(c2cccnc2)n2nnnc2N1` (centres undefined): the displacement was 1.5% (inactive).

In the case of `O=C1NC(=S)N/C1=C\c1ccc(-c2cccc([N+](=O)[O-])c2)o1`, the displacement is 0.3% (inactive).

For `O=C1C(=Cc2ccc(I)o2)C(=O)c2ccccc21`, the displacement is 10.7% (inactive).

Consider `Cc1ccc(NC2=C(Cl)C(=O)N(c3ccccc3Cl)C2=O)cc1C`, for which the displacement was 0.5% (inactive).

In the case of `CC(=O)NS(=O)(=O)c1ccc(NC(=O)c2ccccc2F)cc1`, the displacement was 6% (inactive).

As to `C=CCn1c2ccccc2c2nnc(SCC(=O)Nc3sc4c(c3C#N)CCCC4)nc21`, the displacement was -2% (inactive).

For `Nc1nnn(Cc2ccccc2)n1`, the displacement is -0.8% (inactive).

On to `Cc1ccc(C)n1-c1ccc(C(=O)O)c(O)c1`, for which the displacement is 98.5% (active).

As to `Cc1cc(Cl)c2cc(C(=O)O)ccc2n1`, the displacement is 2.8% (inactive).

For `Cc1ccc(-c2ccccc2)n1-c1ccc(Cl)c(C(=O)O)c1`, the displacement is -4% (inactive).

Take `COc1cc(/C=C2/SC(=S)NC2=O)cc(Cl)c1OCc1ccccc1F`: the displacement is -0.4% (inactive).

Consider `O=C(O)C1Nc2ccc([N+](=O)[O-])cc2C2C=CCC12` (centres undefined), for which the displacement was 102% (active).

With `O=C(c1coc(=O)c(Br)c1)N1CCCc2ccccc21`, the displacement is 6.5% (inactive).

On to `CCOC(=O)c1c(C)nc(C)nc1NC(=O)c1ccccc1`, for which the displacement was 85.3% (active).

Regarding `CCOC(=O)c1c(NC(=O)c2cccnc2)sc2c1CCC2`, the displacement is -2% (inactive).

In the case of `Cc1ccc([N+](=O)[O-])cc1-c1ccc(/C=C(\C#N)C(=O)NCc2ccco2)o1`, the displacement is 75.7% (active).

Consider `CC1(C)OC(=O)C(=Cc2ccc(I)o2)C(=O)O1`, for which the displacement is 97.3% (active).

Take `COc1ccc(Cn2c(C)nc3c(c2=O)c2nc4ccccc4nc2n3Cc2ccco2)cc1`: the displacement is 69.5% (active).

As to `O=C(c1coc(=O)c(Br)c1)N1CCOCC1`, the displacement was 7.3% (inactive).

As for `COc1ccc(Br)cc1/C=C/C(=O)Nc1cccc(NC(=O)c2ccccc2Cl)c1`, the displacement was -1% (inactive).

Take `COc1ccc(CCNC(=O)CSc2nc3ccccc3o2)cc1OC`: the displacement was 0.2% (inactive).

As for `COC(=O)COc1ccc(/C=C2\C(=O)NC(=S)N(c3ccc(F)cc3)C2=O)cc1OC`, the displacement was 2.8% (inactive).

Regarding `Brc1ccc(/C=N/c2ncn[nH]2)cc1`, the displacement was 3.3% (inactive).

Turning to `O=C(N/N=C/c1ccccc1OCc1ccccc1)c1ccccc1O`, the displacement was 6% (inactive).

Take `S=c1[nH]nc(-c2cccc(Cl)c2)n1-c1ccccc1`: the displacement is 4% (inactive).

With `O=c1[nH]c(=S)n(-c2cccc(Cl)c2)c(O)c1/C=C1/C=CC=N1`, the displacement is 10% (inactive).

Consider `CCN1C(=O)/C(=C\c2ccc(OCc3ccccc3Cl)cc2)SC1=S`, for which the displacement was -2.5% (inactive).

For `CCOc1ccc(N(CC(=O)NC2CCCCC2)S(=O)(=O)c2ccc(Cl)cc2)cc1`, the displacement is 2.4% (inactive).

As for `Cc1cc(C)c(C(=O)CSc2n[nH]c(=O)n2C2CC2)cc1C`, the displacement is 0.8% (inactive).

As for `Cc1c(C(=O)O)cccc1-n1c(C)ccc1C`, the displacement was 51.1% (active).

In the case of `CCN(CC)C(=O)CSc1nnc(CCN)o1`, the displacement was -0.4% (inactive).

For the compound `O=C1N/C(=N/N=C/c2ccccc2)SC1Cc1ccccc1Cl` (centres undefined), the displacement was -1.4% (inactive).

As for `CC1=C(C)CC2C(=O)N(c3ccc(Br)cc3)C(=O)C2C1` (centres undefined), the displacement is 4.3% (inactive).

In the case of `CC1(C)C2CCC1(C)C(NC(=O)C1CC3c4ccccc4C1c1ccccc13)C2` (centres undefined), the displacement is 1.1% (inactive).

Turning to `CCOc1ccc(N2C(=O)NC(=O)/C(=C\c3ccc(I)o3)C2=O)cc1`, the displacement is 0.7% (inactive).

Take `CC(Sc1ccc2nnc(-c3ccc(F)cc3)n2n1)C(=O)O` (centres undefined): the displacement is -5.3% (inactive).

On to `Cc1ccc(N=C2NC(=O)/C(=C/c3ccc(O)c([N+](=O)[O-])c3)S2)cc1Cl`, for which the displacement was 66.9% (active).

Consider `COC(=O)c1cc(C#N)c(SCc2ccccc2)nc1C`, for which the displacement is -5% (inactive).

Consider `O=C1NN(c2ccc(F)c(Cl)c2)C(=O)/C1=C\c1ccc(-c2cccc(C(=O)O)c2)o1`, for which the displacement is 5.7% (inactive).

As for `O=c1ccc(Oc2nc(N3CCOCC3)nc(N3CCOCC3)n2)nn1-c1ccccc1`, the displacement was 6.5% (inactive).

Take `COc1ccc(CC(=O)c2cc(OC)c(OC)cc2CC(=O)O)cc1OC`: the displacement is -0.7% (inactive).

As for `C=CCN1C(=O)/C(=C\c2ccc(I)o2)C(=O)NC1=S`, the displacement is 0.9% (inactive).

In the case of `Cc1c(Cl)cccc1N=C1NC(=O)/C(=C/c2ccc(O)c([N+](=O)[O-])c2)S1`, the displacement was 13.2% (inactive).

In the case of `CCN(CC)S(=O)(=O)c1ccc2oc(Nc3ccc4c(c3)OCCO4)nc2c1`, the displacement was 0.7% (inactive).

As to `CC(C)c1ccc(NC(=O)C(c2ccc3c(c2)OCO3)N2CCC3(CC2)OCCO3)cc1` (centres undefined), the displacement was -2.7% (inactive).

Turning to `COC(=O)c1ccc(/C=C2\SC(=S)N(C(Cc3ccccc3)C(=O)O)C2=O)cc1` (centres undefined), the displacement is -0.2% (inactive).

As to `Cc1cccc(-c2cc3nc(C)cc(NCCCN(C)C)n3n2)c1`, the displacement is 4.1% (inactive).
